Here are results for 28 compounds from PubChem BioAssay (EPA / NIEHS).

Each structure is given as a SMILES string. Results filed as inconclusive are left out. Activity calls are given as the source filed them. The calls were made as follows: active = hit-call score of the fitted dose curve at least 0.9, where 1 is the maximum; inconclusive = response in the unintended direction; inactive = score below 0.9.

Peroxisome proliferator-activated receptor gamma (Homo sapiens), sequence (P37231 whole entry, looked up): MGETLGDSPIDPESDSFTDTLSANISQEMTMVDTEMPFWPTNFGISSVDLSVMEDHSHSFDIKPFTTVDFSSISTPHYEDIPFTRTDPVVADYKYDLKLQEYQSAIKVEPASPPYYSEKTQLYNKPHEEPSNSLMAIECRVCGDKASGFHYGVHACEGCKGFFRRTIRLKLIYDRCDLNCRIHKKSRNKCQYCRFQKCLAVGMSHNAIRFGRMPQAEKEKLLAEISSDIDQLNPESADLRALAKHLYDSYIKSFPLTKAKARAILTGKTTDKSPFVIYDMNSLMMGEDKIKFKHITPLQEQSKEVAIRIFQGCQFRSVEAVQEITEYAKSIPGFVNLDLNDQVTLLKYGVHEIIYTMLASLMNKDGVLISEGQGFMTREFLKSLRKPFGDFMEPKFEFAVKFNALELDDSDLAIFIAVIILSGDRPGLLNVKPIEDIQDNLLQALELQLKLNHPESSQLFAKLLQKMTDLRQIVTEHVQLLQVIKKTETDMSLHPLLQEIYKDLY
Retinoic acid receptor RXR-alpha (Homo sapiens), sequence (P19793 whole entry, looked up, the tested form may be a part): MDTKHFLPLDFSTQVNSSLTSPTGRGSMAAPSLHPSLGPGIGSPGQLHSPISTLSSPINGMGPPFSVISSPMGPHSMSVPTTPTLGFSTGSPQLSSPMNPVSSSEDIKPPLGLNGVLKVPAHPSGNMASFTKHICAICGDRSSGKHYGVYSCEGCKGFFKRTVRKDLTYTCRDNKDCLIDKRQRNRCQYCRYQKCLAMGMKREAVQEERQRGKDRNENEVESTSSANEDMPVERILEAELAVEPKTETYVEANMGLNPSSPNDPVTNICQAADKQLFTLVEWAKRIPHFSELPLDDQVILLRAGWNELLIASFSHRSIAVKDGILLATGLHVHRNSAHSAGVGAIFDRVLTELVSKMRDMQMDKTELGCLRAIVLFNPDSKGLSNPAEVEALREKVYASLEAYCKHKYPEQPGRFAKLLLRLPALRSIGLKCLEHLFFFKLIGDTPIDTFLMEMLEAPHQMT

For the first experiment, the target named is Peroxisome proliferator-activated receptor gamma (Homo sapiens) (UniProt P37231). Kind of experiment: ATG_PPARg_TRANS: Attagene TRANS-FACTORIAL HepG2 Assay for human Peroxisome Proliferator-activated Receptor-gamma (PPARg) (AID 2283007). The method, boiled down:
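Multiplexed reporter transcription units in HepG2, 24 h dosing, reporter transcripts quantified by fluorescent RT-PCR and capillary electrophoresis. Increase over DMSO scored.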
As for `Oc1ccccc1O`, the compound was classed as inactive.
What is called AC50 is the midpoint of the concentration-response curve, whichever way the signal moves. As to `CC1=C(C)S(=O)(=O)CCS1(=O)=O`, the concentration at half-maximal activity (AC50) was 77.8 µM (active).
Regarding `CC(C)COC(=O)CCCCC(=O)OCC(C)C`, the call was inactive.
As for `COc1ccc(C(=O)Nc2nc3ccccc3c(NCc3ccccc3)c2C#N)cc1`, the AC50 is 1.45 µM (active).
Take `CO[C@@H]1COCC[C@@H]1N[C@@H]1CC[C@@](C(=O)N2CCc3ncc(C(F)(F)F)cc3C2)(C(C)C)C1`: the call was inactive.
On to `Oc1ccc(O)cc1`, for which the outcome was inactive.
With `CN(C)CCCN(C)CCCN(C)C`, the outcome was inactive.
Regarding `O=C(O)c1cccnc1`, the compound was classed as inactive.
Take `CCCCCCCCCC[N+](C)(C)[O-]`: the compound was called inactive.
For `CCCCc1nc2cccnc2n1Cc1ccc(-c2ccccc2-c2nnn[nH]2)cc1`, the half-maximal activity concentration (AC50) was 4.39 µM (active).
Still for that read-out and setting: the value for `CCCCCCCCCCCCCCOS(=O)(=O)O` was 11.1 µM (active).
As for `CCc1nc(N)nc(N)c1-c1ccc(Cl)cc1`, the call was inactive.
Same read-out and setting: the entry for `COC(=O)[C@H]1[C@H]2C[C@@H]3c4[nH]c5cc(OC)ccc5c4CCN3C[C@H]2C[C@@H](OC(=O)c2cc(OC)c(OC)c(OC)c2)[C@@H]1OC` is “inactive”.
On to `CCCCCCC(CCCCCCCCCCC(=O)OCC(COC(C)=O)OC(C)=O)OC(C)=O` (stereo not drawn), for which the AC50 is 50 µM (active).
For `CCCCOC(=O)CCCCC(=O)OCCCC`, the result was inactive.
With `O=C(Oc1ccccc1)c1cccc(C(=O)Oc2ccccc2)c1`, the half-maximal activity concentration (AC50) was 60.4 µM (active).

In another experiment the target is Nuclear receptor subfamily 1 group I member 2 (Homo sapiens) (UniProt O75469). Put plainly: ATG_PXR_TRANS: Attagene TRANS-FACTORIAL HepG2 Assay for human Pregnane X Receptor (PXR) (AID 2283008). The method, boiled down: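 Multiplexed TRANS reporter panel in HepG2; this component tracks PXR-Gal4-driven reporter mRNA after 24 h dosing, measured by RT-PCR with capillary electrophoresis fluorescence, fitted against DMSO.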
Nuclear receptor subfamily 1 group I member 2 (Homo sapiens), sequence (O75469 whole entry, looked up, the tested form may be a part): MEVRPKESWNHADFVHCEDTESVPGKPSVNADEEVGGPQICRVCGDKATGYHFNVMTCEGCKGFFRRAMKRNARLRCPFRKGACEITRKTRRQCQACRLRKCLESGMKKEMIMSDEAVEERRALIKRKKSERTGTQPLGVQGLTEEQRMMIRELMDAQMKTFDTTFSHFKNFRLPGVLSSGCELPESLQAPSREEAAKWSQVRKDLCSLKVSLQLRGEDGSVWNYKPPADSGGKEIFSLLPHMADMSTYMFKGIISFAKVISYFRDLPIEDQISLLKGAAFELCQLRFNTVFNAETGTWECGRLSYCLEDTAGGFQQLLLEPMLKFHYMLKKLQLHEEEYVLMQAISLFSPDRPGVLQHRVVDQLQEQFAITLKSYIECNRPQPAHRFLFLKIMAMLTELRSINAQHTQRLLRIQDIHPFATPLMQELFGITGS
As to `CCCCC(CC)COP(=O)(OCC(CC)CCCC)OCC(CC)CCCC` (stereo not drawn), the AC50 was 0.227 µM (active).
As to `C/C=C/c1ccc(OC)cc1`, the compound was classed as inactive.
The same measure, in the same setting: the entry for `O=NO` is “inactive”.
As to `CCCC[C@H]1CN(CC2CCOCC2)C(=O)OC12CCN(C1(C)CCN(C(=O)c3c(C)ncnc3C)CC1)CC2`, the compound was classed as inactive.
For `Cc1cc(SC2=C(O)C[C@@](CCc3ccc(N)cc3)(C(C)C)OC2=O)c(C(C)(C)C)cc1CO`, the AC50 is 1.65 µM (active).

A further experiment deals with human RAR-related Orphan Receptor beta (RORb), RORB (gene 6096) (UniProt Q92753). Kind of experiment: ATG_RORb_TRANS: Attagene TRANS-FACTORIAL HepG2 Assay for human RAR-related Orphan Receptor beta (RORb) (AID 2283010). Summed up: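 Multiplexed transcription-factor reporter assay: HepG2 cells transiently carrying NR-Gal4/GAL4-UAS constructs, 24 h treatment, mRNA quantified by RT-PCR plus capillary electrophoresis fluorescence; activity scored as induction over DMSO.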
human RAR-related Orphan Receptor beta (RORb), RORB (gene 6096), sequence (Q92753 whole entry, looked up, the tested form may be a part): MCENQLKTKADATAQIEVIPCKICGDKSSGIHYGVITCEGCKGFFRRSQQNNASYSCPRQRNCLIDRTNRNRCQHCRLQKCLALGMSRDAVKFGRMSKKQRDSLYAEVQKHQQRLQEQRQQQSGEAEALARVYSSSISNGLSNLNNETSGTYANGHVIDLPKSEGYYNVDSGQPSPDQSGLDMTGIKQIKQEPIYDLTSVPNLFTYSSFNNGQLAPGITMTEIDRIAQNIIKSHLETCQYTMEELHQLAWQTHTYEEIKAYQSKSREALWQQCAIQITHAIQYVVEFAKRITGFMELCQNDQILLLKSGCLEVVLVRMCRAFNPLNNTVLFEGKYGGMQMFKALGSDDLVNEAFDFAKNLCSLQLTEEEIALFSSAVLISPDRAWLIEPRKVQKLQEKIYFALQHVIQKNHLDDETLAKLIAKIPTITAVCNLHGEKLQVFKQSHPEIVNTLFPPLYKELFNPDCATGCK
For the compound `CCCCC(CC)COP(=O)(OCC(CC)CCCC)OCC(CC)CCCC` (stereo not drawn), the outcome was inactive.
For `Oc1ccccc1O`, the result was inactive.
Same read-out and setting: the value for `COc1ccc(C(=O)Nc2nc3ccccc3c(NCc3ccccc3)c2C#N)cc1` was “inactive”; that for `O=C1O[C@H]([C@H](O)CO)C(O)=C1O` was “inactive”.
Take `O=NO`: the compound was called inactive.
Same read-out and setting: the entry for `CCCC[C@H]1CN(CC2CCOCC2)C(=O)OC12CCN(C1(C)CCN(C(=O)c3c(C)ncnc3C)CC1)CC2` is “inactive”; for `Oc1ccc(O)cc1` it is “inactive”; for `Cc1cc(SC2=C(O)C[C@@](CCc3ccc(N)cc3)(C(C)C)OC2=O)c(C(C)(C)C)cc1CO` it is “inactive”.
Consider `O=C(O)c1cccnc1`, for which the compound was called inactive.
Same read-out and setting: the entry for `CCCCc1nc2cccnc2n1Cc1ccc(-c2ccccc2-c2nnn[nH]2)cc1` is “inactive”.
`CCCCCCCCCCCCCCOS(=O)(=O)O`: the compound was classed as inactive.
The same measure, in the same setting: the value for `COC(=O)CCCC(=O)OC` was “inactive”; that for `O=C1c2c(O)cccc2Cc2cccc(O)c21` was “inactive”.

A further experiment deals with human RAR-related Orphan Receptor gamma (RORg), RORC (gene 6097) (UniProt P51449). Put plainly: ATG_RORg_TRANS: Attagene TRANS-FACTORIAL HepG2 Assay for human RAR-related Orphan Receptor gamma (RORg) (AID 2283011). The method, boiled down: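 Readout: reporter transcript induction (RT-PCR, fluorescent primer extension, capillary electrophoresis) after 24 h compound exposure of transiently transfected HepG2 cells carrying a RORg-Gal4 chimera and GAL4-UAS reporters; DMSO served as baseline, with increasing signal fitted.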
human RAR-related Orphan Receptor gamma (RORg), RORC (gene 6097), sequence (P51449 whole entry, looked up, the tested form may be a part): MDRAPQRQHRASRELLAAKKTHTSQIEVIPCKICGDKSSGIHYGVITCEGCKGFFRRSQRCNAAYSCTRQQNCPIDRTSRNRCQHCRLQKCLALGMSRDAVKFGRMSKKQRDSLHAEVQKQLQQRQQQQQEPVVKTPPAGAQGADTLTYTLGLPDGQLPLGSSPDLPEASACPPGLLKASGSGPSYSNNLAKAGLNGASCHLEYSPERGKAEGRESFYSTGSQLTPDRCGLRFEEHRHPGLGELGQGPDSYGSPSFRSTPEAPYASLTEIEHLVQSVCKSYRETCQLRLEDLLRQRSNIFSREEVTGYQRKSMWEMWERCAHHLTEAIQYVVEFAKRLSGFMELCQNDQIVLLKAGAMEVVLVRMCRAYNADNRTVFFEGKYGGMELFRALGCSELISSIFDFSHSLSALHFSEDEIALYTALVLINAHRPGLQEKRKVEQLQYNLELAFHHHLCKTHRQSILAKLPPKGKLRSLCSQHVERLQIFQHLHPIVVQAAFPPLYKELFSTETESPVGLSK
In the case of `Oc1ccccc1O`, the call was inactive.
On the same count and under the same terms, the entry for `CC1=C(C)S(=O)(=O)CCS1(=O)=O` is “inactive”; for `CC(C)COC(=O)CCCCC(=O)OCC(C)C` it is “inactive”.
Still for that read-out and setting: the value for `COc1ccc(C(=O)Nc2nc3ccccc3c(NCc3ccccc3)c2C#N)cc1` was “inactive”.
For the compound `O=C1O[C@H]([C@H](O)CO)C(O)=C1O`, the compound was classed as inactive.
Still for that read-out and setting: the entry for `O=C(O)CN(CC(=O)O)CC(=O)O` is “inactive”; for `CO[C@@H]1COCC[C@@H]1N[C@@H]1CC[C@@](C(=O)N2CCc3ncc(C(F)(F)F)cc3C2)(C(C)C)C1` it is “inactive”; for `CCc1cc(C2=C(C(=O)O)N(c3ccccc3C(F)(F)F)S(=O)(=O)c3ccccc32)cc2c1OCO2` it is “inactive”.
As for `Cc1cc(SC2=C(O)C[C@@](CCc3ccc(N)cc3)(C(C)C)OC2=O)c(C(C)(C)C)cc1CO`, the result was inactive.
Turning to `O=C(O)c1cccnc1`, the compound was classed as inactive.
Still for that read-out and setting: the entry for `O=C(Oc1ccccc1)c1cccc(C(=O)Oc2ccccc2)c1` is “inactive”.

The next experiment has as its target Retinoic acid receptor RXR-alpha (Homo sapiens) (UniProt P19793). Put plainly: ATG_RXRa_TRANS: Attagene TRANS-FACTORIAL HepG2 Assay for human Retinoid X Receptor alpha (RXRa) (AID 2283012). Summed up:
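Chimeric NR-GAL4 trans-activation in HepG2, 24 h treatment; reporter transcripts quantified by fluorescence on capillary electrophoresis, analysed for upward change from DMSO.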
`Oc1ccccc1O`: the compound was classed as inactive.
Same read-out and setting: the value for `CC(C)(O)c1ccc(CNC(=O)c2cccnc2Oc2ccc(F)cc2)cc1` was “inactive”.
On the same count and under the same terms, the entry for `COc1ccc(C(=O)Nc2nc3ccccc3c(NCc3ccccc3)c2C#N)cc1` is “inactive”.
As to `O=C1O[C@H]([C@H](O)CO)C(O)=C1O`, the compound was classed as inactive.
On the same count and under the same terms, the entry for `O=C(O)CN(CC(=O)O)CC(=O)O` is “inactive”; for `O=NO` it is “inactive”; for `CCCC[C@H]1CN(CC2CCOCC2)C(=O)OC12CCN(C1(C)CCN(C(=O)c3c(C)ncnc3C)CC1)CC2` it is “inactive”.
The same measure, in the same setting: the entry for `CCc1cc(C2=C(C(=O)O)N(c3ccccc3C(F)(F)F)S(=O)(=O)c3ccccc32)cc2c1OCO2` is “inactive”; for `Cc1cc(SC2=C(O)C[C@@](CCc3ccc(N)cc3)(C(C)C)OC2=O)c(C(C)(C)C)cc1CO` it is “inactive”; for `O=C(O)c1cccnc1` it is “inactive”.
For `CCCCCCCCCC[N+](C)(C)[O-]`, the compound was classed as inactive.
On the same count and under the same terms, the value for `CCCCc1nc2cccnc2n1Cc1ccc(-c2ccccc2-c2nnn[nH]2)cc1` was “inactive”; that for `CCCCCCCCCCCCCCOS(=O)(=O)O` was “inactive”; that for `CCc1nc(N)nc(N)c1-c1ccc(Cl)cc1` was “inactive”.
On the same count and under the same terms, the value for `COC(=O)[C@H]1[C@H]2C[C@@H]3c4[nH]c5cc(OC)ccc5c4CCN3C[C@H]2C[C@@H](OC(=O)c2cc(OC)c(OC)c(OC)c2)[C@@H]1OC` was “inactive”.
On to `COC(=O)CCCC(=O)OC`, for which the call was inactive.
As to `CCCCOC(=O)CCCCC(=O)OCCCC`, the call was inactive.
Consider `CN(C)CCCN1c2ccccc2Sc2ccc(Cl)cc21`, for which the compound was called inactive.
